Reference: PubChem BioAssay (NCATS)
Records with an inconclusive call do not appear. Activity calls are given as the source filed them. Calls follow the shape of the dose curve; as a rule, active = well fitted inhibition curve with a large enough effect; inconclusive = small, poorly fitted or top-dose-only effect; inactive = no such curve, though single readings can be large or run the other way.

Molecular target: Cytochrome P450 2C19 (Homo sapiens) (UniProt P33261)
Assay: qHTS Assay for Inhibitors and Substrates of Cytochrome P450 2C19 (AID 899); also: nearly all actives have a fitted effect of over 60% in size
Conditions: recombinant CYP2C19, luciferin-H EGE luminescence; series mostly up to 11.4 µM; activity, negative = inhibition: at the top concentration
How it was run: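 Luminescence readout of luciferin formed from 10uM Luciferin-H EGE (KM level) by 5 nM CYP2C19 in 50mM KPO4. 60 min NADPH-driven reaction at 37C after 10 min compound preincubation; data scaled to 57uM ketoconazole inhibition.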
% is scaled to controls: 0 for no effect and ±100 for the full control effect; potency is read from the fitted curve at half-maximal effect.

Sequence of Cytochrome P450 2C19 (Homo sapiens) (P33261 whole entry, looked up): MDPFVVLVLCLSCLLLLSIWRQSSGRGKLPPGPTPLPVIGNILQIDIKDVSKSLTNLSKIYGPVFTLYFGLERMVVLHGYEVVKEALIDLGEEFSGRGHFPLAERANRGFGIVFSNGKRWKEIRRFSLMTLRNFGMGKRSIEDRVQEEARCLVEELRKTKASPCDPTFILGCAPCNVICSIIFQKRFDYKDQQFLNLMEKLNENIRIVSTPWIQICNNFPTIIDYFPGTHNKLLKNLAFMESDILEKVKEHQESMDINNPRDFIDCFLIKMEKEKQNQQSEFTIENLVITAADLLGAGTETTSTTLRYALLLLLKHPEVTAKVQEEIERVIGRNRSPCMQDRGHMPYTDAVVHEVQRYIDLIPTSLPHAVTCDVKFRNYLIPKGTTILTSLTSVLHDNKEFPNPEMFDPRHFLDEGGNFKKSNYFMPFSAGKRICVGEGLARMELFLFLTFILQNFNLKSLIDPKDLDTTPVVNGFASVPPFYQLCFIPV

activity, negative = inhibition, inactive:
O=c1c[n+](CCCC[n+]2cc(=O)o[nH]2)[nH]o1 45.6%, CC(C)NC[C@@H](O)c1ccc(O)c2ncccc12 70.4%, Cn1cnc([N+](=O)[O-])c1SCC(=O)O 52.8%, C[N+](C)(C)c1ncnc2c1ncn2[C@@H]1CCCCO1 49.2%, O=C(O)CSc1ccn(Cc2ccccc2)c1 48.7%, C[C@@]12CCC(=O)C=C1CC[C@H]1[C@@H]2[C@@H](O)C[C@]2(C)[C@@H]1CC[C@@]2(O)C(=O)CO 48.8%

Potency, active:
c1ccc(NCCSc2nc3ccccc3s2)cc1 398 nM, O=C(O)[C@@H](O)[C@@H](O)[C@@H](O)[C@@H](O)c1nc2ccccc2s1 3160 nM, NCCSc1nc2ccccc2s1 1580 nM, ON(CCc1ccncc1)Cc1ccccc1 316 nM, COc1ccccc1CCn1c(=O)c(-c2ccc(F)cc2)nc2cncnc21 316 nM, CC(C)(C)c1ccc(NS(=O)(=O)c2ccc(N)cc2)cc1 398 nM
